{
  "source": "the supplement of paper PMC8728848",
  "binders": {"B1": {"name": "RbmA (Vibrio cholerae), A0A2H4NFB8 (protein)", "chain": "MSNFKGSIMNKRHYYLASCLALLFSTASYAEVDCELQPVIEANLSLNQNQLASNGGYISSQLGIRNESCETVKFKYWLSIKGPEGIYFPAKAVVGVDTAQQESDALTDGRMLNVTRGFWVPEYMADGKYTVSLQVVAENGEVFKANQEFVKGGDLNSLPELNGLTIDIKNQFGINSVESTGGFVPFTIDLNNGREGEAKVEFWMTAVGPDGLIIPVHSREKWMIIAGNTFSKVRGINFDKSYPAGEYTINAQVVDIVSGERVEQLMTVVKK"}},
  "assay_in_all_cases": "glycan array binding signal (z-score within array); higher = stronger binding",
  "settings_in_all_cases": "glycan notation: IUPAC condensed, linker removed",
  "key": {"[1]": {"molecular_target": "GlcNAc(b1-3)Gal(b1-4)GlcNAc(b1-3)Gal(b1-4)GlcNAc(b1-3)Gal(b1-4)GlcNAc(b1-2)Man(a1-3)[GlcNAc(b1-3)Gal(b1-4)GlcNAc(b1-3)Gal(b1-4)GlcNAc(b1-3)Gal(b1-4)GlcNAc(b1-2)Man(a1-6)]Man(b1-4)GlcNAc(b1-4)[Fuc(a1-6)]GlcNAc", "summary_of_the_method": "(§1)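 From the Consortium for Functional Glycomics database, 3228 arrays were curated, keeping only those whose protein sequence was available. Binding is given as a within-array Z-score averaged across arrays sharing a protein sequence and across linkers. Negative Z-scores can be read as non-binding.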"}, "[2]": {"molecular_target": "GlcNAc(b1-3)Gal(b1-4)GlcNAc(b1-3)Gal(b1-4)GlcNAc(b1-3)Gal(b1-4)GlcNAc(b1-2)[GlcNAc(b1-3)Gal(b1-4)GlcNAc(b1-3)Gal(b1-4)GlcNAc(b1-3)Gal(b1-4)GlcNAc(b1-6)]Man(a1-6)[GlcNAc(b1-3)Gal(b1-4)GlcNAc(b1-3)Gal(b1-4)GlcNAc(b1-3)Gal(b1-4)GlcNAc(b1-2)Man(a1-3)]Man(b1-4)GlcNAc(b1-4)[Fuc(a1-6)]GlcNAc", "summary_of_the_method": "as §1"}, "[3]": {"molecular_target": "GlcNAc(b1-3)[GlcNAc(b1-4)][GlcNAc(b1-6)]GlcNAc", "summary_of_the_method": "as §1"}, "Man(a1-3)[Man(a1-6)]Man": {"molecular_target": "Man(a1-3)[Man(a1-6)]Man", "summary_of_the_method": "as §1"}, "[4]": {"molecular_target": "Neu5Ac(a2-3)Gal(b1-3)GlcNAc(b1-3)Gal(b1-3)GlcNAc", "summary_of_the_method": "as §1"}, "[5]": {"molecular_target": "Neu5Ac(a2-3)Gal(b1-3)[Fuc(a1-4)]GlcNAc", "summary_of_the_method": "as §1"}, "[6]": {"molecular_target": "Neu5Ac(a2-3)Gal(b1-3)[Neu5Ac(a2-6)]GalNAc", "summary_of_the_method": "as §1"}, "[7]": {"molecular_target": "Neu5Ac(a2-3)Gal(b1-4)GlcNAc", "summary_of_the_method": "as §1"}, "[8]": {"molecular_target": "Neu5Ac(a2-3)Gal(b1-4)GlcNAc(b1-2)Man", "summary_of_the_method": "as §1"}, "[9]": {"molecular_target": "Neu5Ac(a2-3)Gal(b1-4)GlcNAc(b1-3)Gal(b1-3)GlcNAc", "summary_of_the_method": "as §1"}, "[10]": {"molecular_target": "Neu5Ac(a2-3)Gal(b1-4)GlcNAc6S", "summary_of_the_method": "as §1"}, "[11]": {"molecular_target": "Neu5Ac(a2-3)Gal(b1-4)[Fuc(a1-3)]GlcNAc(b1-3)GalNAc", "summary_of_the_method": "as §1"}, "[12]": {"molecular_target": "Neu5Ac(a2-3)Gal(b1-4)[Fuc(a1-3)]GlcNAc6S", "summary_of_the_method": "as §1"}, "[13]": {"molecular_target": "Neu5Ac(a2-6)Gal(b1-4)GlcNAc(b1-2)Man(a1-6)[Gal(b1-4)GlcNAc(b1-2)Man(a1-3)]Man(b1-4)GlcNAc(b1-4)GlcNAc", "summary_of_the_method": "as §1"}, "[14]": {"molecular_target": "Neu5Ac(a2-6)Gal(b1-4)GlcNAc(b1-2)Man(a1-6)[GlcNAc(b1-2)Man(a1-3)]Man(b1-4)GlcNAc(b1-4)GlcNAc", "summary_of_the_method": "as §1"}, "[15]": {"molecular_target": "Neu5Ac(a2-6)Gal(b1-4)GlcNAc(b1-3)Gal(b1-4)GlcNAc(b1-3)Gal(b1-4)GlcNAc(b1-2)Man(a1-3)[Neu5Ac(a2-6)Gal(b1-4)GlcNAc(b1-3)Gal(b1-4)GlcNAc(b1-3)Gal(b1-4)GlcNAc(b1-2)Man(a1-6)]GalNAc", "summary_of_the_method": "as §1"}, "[16]": {"molecular_target": "Neu5Ac(a2-6)GlcNAc(b1-4)GlcNAc", "summary_of_the_method": "as §1"}, "[17]": {"molecular_target": "Neu5Ac(a2-8)Neu5Ac(a2-8)Neu5Ac(a2-3)[Gal(b1-3)GalNAc(b1-4)]Gal(b1-4)Glc", "summary_of_the_method": "as §1"}, "Neu5Gc(a2-3)Gal(b1-4)Glc": {"molecular_target": "Neu5Gc(a2-3)Gal(b1-4)Glc", "summary_of_the_method": "as §1"}},
  "note": "This excerpt belongs to a sample that is enriched for the strongest signals.",
  "data": [
    {"binder": "B1", "values": [
      {"measurement": "glycan array binding signal (z-score)", "setting": "[1]", "value": 3.92},
      {"measurement": "glycan array binding signal (z-score)", "setting": "[2]", "value": 0.187},
      {"measurement": "glycan array binding signal (z-score)", "setting": "[3]", "value": 0.095},
      {"measurement": "glycan array binding signal (z-score)", "setting": "Man(a1-3)[Man(a1-6)]Man", "value": 0.76},
      {"measurement": "glycan array binding signal (z-score)", "setting": "[4]", "value": -0.516},
      {"measurement": "glycan array binding signal (z-score)", "setting": "[5]", "value": -1.17},
      {"measurement": "glycan array binding signal (z-score)", "setting": "[6]", "value": 0.382},
      {"measurement": "glycan array binding signal (z-score)", "setting": "[7]", "value": -0.847},
      {"measurement": "glycan array binding signal (z-score)", "setting": "[8]", "value": 3.52},
      {"measurement": "glycan array binding signal (z-score)", "setting": "[9]", "value": -0.862},
      {"measurement": "glycan array binding signal (z-score)", "setting": "[10]", "value": 3},
      {"measurement": "glycan array binding signal (z-score)", "setting": "[11]", "value": 3.93},
      {"measurement": "glycan array binding signal (z-score)", "setting": "[12]", "value": -0.009},
      {"measurement": "glycan array binding signal (z-score)", "setting": "[13]", "value": -0.289},
      {"measurement": "glycan array binding signal (z-score)", "setting": "[14]", "value": -0.799},
      {"measurement": "glycan array binding signal (z-score)", "setting": "[15]", "value": 1.63},
      {"measurement": "glycan array binding signal (z-score)", "setting": "[16]", "value": -0.396},
      {"measurement": "glycan array binding signal (z-score)", "setting": "[17]", "value": -0.211},
      {"measurement": "glycan array binding signal (z-score)", "setting": "Neu5Gc(a2-3)Gal(b1-4)Glc", "value": 0.337}
    ]}
  ]
}
